Assay results taken from PubChem BioAssay (NCI).
The panel holds about 79,000 compounds, 15% with a hit somewhere; the sample as a whole holds those more often. Values without a mark were called inactive. Activity calls are given as the source filed them. Cut-off read from the data, not from the text of the source: active = growth inhibition above about 70%; inactive = the rest.

Tests used:
[1] = NCI Yeast Anticancer Drug Screen. Data for the rad50 strain (AID 155);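 note: 0% = growth of vehicle-only cultures of the same strain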; conditions: S. cerevisiae rad50 strain growth inhibition, stronger effect = higher value
Summary of the method: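 Inhibition values express reduced yeast growth in compound-treated cultures relative to vehicle-treated controls.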

[2] = NCI Yeast Anticancer Drug Screen. Data for the mec2-1 strain (AID 157); conditions: S. cerevisiae mec2-1 strain, stronger effect = higher value
Summary of the method: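 Using mec2-1 yeast: add compound, measure growth, express inhibition versus vehicle-treated cultures.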

[3] = NCI Yeast Anticancer Drug Screen. Data for the sgs1 mgt1 strain (AID 161);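 note: 0% = growth of cultures given vehicle only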; conditions: S. cerevisiae sgs1 mgt1 strain, stronger effect = higher value
Summary of the method: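 Yeast cells carrying a defined DNA-repair defect were exposed to test compounds. Growth inhibition was measured relative to vehicle-treated controls.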

[4] = NCI Yeast Anticancer Drug Screen. Data for the cln2 rad14 strain (AID 165);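 note: 0% = growth equal to vehicle treated cultures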; conditions: S. cerevisiae cln2 rad14 strain, stronger effect = higher value
Summary of the method: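 Yeast strain cln2 rad14, bearing defects in cell cycle control and DNA repair, serves as the test system; values reflect growth inhibition compared with vehicle.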

[5] = NCI Yeast Anticancer Drug Screen. Data for the bub3 strain (AID 167); conditions: S. cerevisiae bub3 mutant strain, stronger effect = higher value
Summary of the method: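 Steps: expose the mutant yeast strain to compound; grow alongside vehicle-treated cultures; measure growth; express inhibition against the vehicle cultures.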

[6] = NCI Yeast Anticancer Drug Screen. Data for the mlh1 rad18 strain (AID 175); conditions: S. cerevisiae mlh1 rad18 strain growth inhibition, stronger effect = higher value
Summary of the method: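 Steps: expose repair-defective yeast to compound; measure growth; express inhibition against vehicle-treated controls.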

[7] = at 5.0 µM (retest, dose inferred, filed as 0.5)
[8] = at 50.0 µM (retest, dose inferred, filed as 5.0)

Structure (SMILES) | growth inhibition [1, 7] | growth inhibition [1, 8] | growth inhibition ([1]; at 50.0 µM) | growth inhibition [2, 7] | growth inhibition [2, 8] | growth inhibition ([2]; at 50.0 µM) | growth inhibition [3, 7] | growth inhibition [3, 8] | growth inhibition ([3]; at 50.0 µM) | growth inhibition [4, 7] | growth inhibition [4, 8] | growth inhibition ([4]; at 50.0 µM) | growth inhibition [5, 7] | growth inhibition [5, 8] | growth inhibition ([5]; at 50.0 µM) | growth inhibition [6, 7] | growth inhibition [6, 8] | growth inhibition ([6]; at 50.0 µM)
O=c1cccccc1[O-].O=c1cccccc1[O-].O=c1cccccc1[O-].[Ce+3] | 31% | 31% | 90% (active) | 20% | 20% | 92% (active) | 13% | 13% | 85% (active) | 16% | 16% | 90.4% (active) | 10% | 10% | 91.2% (active) | 26% | 26% | 88.5% (active)
CCN(CCO)CC1OC(OC)C2OC(C)(C)OC12 (configuration not stated) | -1% | 83% (active) | 10% | 0% | 91% (active) | 2.55% | -2% | 84% (active) | -0.9% | -3% | 83% (active) | 85.8% (active) | -2% | 89% (active) | 24.5% | -1% | 90% (active) | 35.7%
O=Nc1c(-c2c[nH]c3ccccc23)[nH]c2ccccc12 | 8% | 60% | 51.1% | 7% | 44% | 24.2% | 13% | 56% | 16% | -8% | 33% | 16.9% | 13% | 84% (active) | 69% | 12% | 53% | 26.1%
COc1cc2c(cc1O)-c1c(cnn1-c1ccccc1)CCC2 | -7% | 85% (active) | 95.5% (active) | -5% | 93% (active) | 96% (active) | 2% | 88% (active) | 97.4% (active) | -17% | 88% (active) | 55% | -7% | 86% (active) | 93.3% (active) | -8% | 92% (active) | 97.6% (active)
CCCCCCCCCCCCCCC(=O)OCC[N+](C)(C)C | 33% | 98% (active) | 90.2% (active) | 24% | 98% (active) | 93% (active) | 45% | 99% (active) | 92.8% (active) | 33% | 98% (active) | 85.3% (active) | 44% | 99% (active) | 91.8% (active) | 27% | 97% (active) | 91.2% (active)
CCCCCCCCCCCCCCCC(=O)N1CCOCC1 | -4% | 94% (active) | 31.4% | -5% | 97% (active) | 31.8% | -4% | 98% (active) | -13.7% | 1% | 62% | -64.8% | -8% | 98% (active) | 21.2% | 17% | 93% (active) | 28.1%
CNc1ccc(N=O)cc1 | -1% | 90% (active) | 87.8% (active) | 27% | 99% (active) | 90.8% (active) | 5% | 57% | 89% (active) | 19% | 81% (active) | 74.7% (active) | 25% | 98% (active) | 89.2% (active) | 19% | 98% (active) | 87.6% (active)
Cc1c[n+](CC(=O)c2ccc(I)cc2)c(C)s1 | 0% | 13% | -16.2% | -1% | 2% | 4.1% | -1% | 12% | -2.85% | -4% | -5% | 46.3% | -2% | 9% | 1.7% | -2% | -2% | 16.8%
CC1=C(C(=O)OCCc2ccc([N+](=O)[O-])cc2)C(c2ccccc2[N+](=O)[O-])C(C(=O)OC(C)C)=C(C)N1 (configuration not stated) | 12% | 93% (active) | 69.6% | 13% | 94% (active) | 74.3% (active) | 1% | 87% (active) | 75.7% (active) | 0% | 80% (active) | 68.4% | 4% | 89% (active) | 74.6% (active) | 10% | 94% (active) | 68%
